Records with an inconclusive call do not appear. A number with no mark means an inactive call. Active and inactive are the calls of the source. Calls come from the whole dose curve; as a rule, active = well fitted cell-killing curve with a large enough effect in the repeat runs; inconclusive = weak or mixed curves, or effect the other way; inactive = flat fitted curve, though single readings scatter.

Experiment [1] in a line: cAMP Responsive Elements (CRE) small molecule antagonists, cell-based qHTS assay: qHTS cell viability counter screen (AID 2060913). Note: nearly all actives have a fitted effect of over 40% in size. The essentials:
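Cytotoxicity read in the same wells as the CRE-bla HEK293T antagonist assay: after 3 h compound with 0.25 uM NKH477 final and 2 h beta-lactamase substrate, CellTiter-Glo luminescence measured.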
A general note: In qHTS, concentration-response curves come from the screen itself.

The nature of experiment [2]: cAMP Responsive Elements (CRE) small molecule agonists, cell-based qHTS assay: qHTS cell viability counter screen (AID 2060914).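 Note: viability read after 3 h of compound exposure; nearly all actives have a fitted effect of over 50% in size.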 In a few lines:
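CRE-bla HEK 293T cells, plated 18 h at 37 °C, were exposed to compounds for 3 h at 37 °C/5% CO2. Viability was then measured in the same wells by CellTiter-Glo luminescence after 30 min at room temperature.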
% is set by controls: 0 for no effect and ±100 for the full control effect; potency is the fitted concentration of half-maximal effect.

As for `CCCN(CCC)c1c([N+](=O)[O-])cc(C(F)(F)F)cc1[N+](=O)[O-]`, the Potency entry in experiment [1] and in experiment [2] was “inactive” each time.
For the molecule `CC(C)(C)c1ccc(CSc2cnn(C(C)(C)C)c(=O)c2Cl)cc1`, the Potency result in experiment [1] and in experiment [2] was “inactive” each time.
With `CCCCOC(=O)c1ccccc1C(=O)OCCCC`, the Potency entry in experiment [1] and in experiment [2] was “inactive” each time.
Turning to `CC1(C)CON(Cc2ccccc2Cl)C1=O`, the Potency entry in experiment [1] and in experiment [2] was “inactive” in each case.
For the molecule `COC[C@H](C)N(C(=O)CCl)c1c(C)csc1C`, the Potency result in experiment [1] and in experiment [2] was “inactive” in each case.
As for `CCCCCCCCCCCCCC[P+](CCCCCC)(CCCCCC)CCCCCC` (tested in a mixture with another compound), the Potency was 24.3 µM (active) in experiment [1] and 21.7 µM (active) in experiment [2].
The matching figures for `C[C@H]1CCCC(=O)CCC/C=C/c2cc(O)cc(O)c2C(=O)O1`: “inactive” and “inactive”.
For the molecule `O=[N+]([O-])c1ccc(Oc2ccc(C(F)(F)F)cc2[N+](=O)[O-])cc1`, the Potency entry in experiment [1] and in experiment [2] was “inactive” each time.
Consider `c1ccc(N=NNc2ccccc2)cc1`, for which the Potency entry in experiment [1] and in experiment [2] was “inactive” in each case.
On to `CCC(C)c1cc(C(C)(C)C)cc(-n2nc3ccccc3n2)c1O` (stereo not drawn), for which the Potency entry in experiment [1] and in experiment [2] was “inactive” each time.
Take `CSc1nc(N=[N+]=[N-])nc(NC(C)C)n1`: the Potency entry in experiment [1] and in experiment [2] was “inactive” throughout.
For `FC(F)(F)c1cccc(C2=CCN(CCc3ccc4ccccc4c3)CC2)c1`, the Potency entry in experiment [1] and in experiment [2] was “inactive” each time.
Take `O=C1CN=C(c2ccccc2)c2cc([N+](=O)[O-])ccc2N1`: the Potency result in experiment [1] and in experiment [2] was “inactive” in each case.
Take `CO[C@@H]1[C@H](OC(=O)NC(=O)CCl)CC[C@]2(CO2)[C@H]1[C@@]1(C)O[C@@H]1CC=C(C)C`: the viability change, negative = cytotoxic in experiment [1] was 9.39% [at 18.9 µM]. In experiment [2], the activity change, negative = cytotoxicity is 13.5% [at 18.9 µM].
